# Measurements as given in PubChem BioAssay AID588590 (National Center for Advancing Translational Sciences (NCATS), 2011).
# Several values for one entry are separate records, joined by “and”; a condition that tells them apart may be missing. Equal values may be shown once. Hit rate of the full screen: of about 390,000 compounds, about 4,000 (1%) were called active. Roughly 7% stayed inconclusive and do not appear here. Calls come from the whole dose curve; as a rule, active = well fitted inhibition curve with a large enough effect; inconclusive = small, poorly fitted or top-dose-only effect, or another doubt; inactive = no such curve, though single readings can be large or run the other way. The full list was thinned out, with actives kept by preference. Some compounds were tested as several samples or in several runs, with calls that do not always agree.
# Target: DNA polymerase iota (Homo sapiens) (UniProt Q9UNA4)
# Sequence (Q9UNA4 whole entry, looked up): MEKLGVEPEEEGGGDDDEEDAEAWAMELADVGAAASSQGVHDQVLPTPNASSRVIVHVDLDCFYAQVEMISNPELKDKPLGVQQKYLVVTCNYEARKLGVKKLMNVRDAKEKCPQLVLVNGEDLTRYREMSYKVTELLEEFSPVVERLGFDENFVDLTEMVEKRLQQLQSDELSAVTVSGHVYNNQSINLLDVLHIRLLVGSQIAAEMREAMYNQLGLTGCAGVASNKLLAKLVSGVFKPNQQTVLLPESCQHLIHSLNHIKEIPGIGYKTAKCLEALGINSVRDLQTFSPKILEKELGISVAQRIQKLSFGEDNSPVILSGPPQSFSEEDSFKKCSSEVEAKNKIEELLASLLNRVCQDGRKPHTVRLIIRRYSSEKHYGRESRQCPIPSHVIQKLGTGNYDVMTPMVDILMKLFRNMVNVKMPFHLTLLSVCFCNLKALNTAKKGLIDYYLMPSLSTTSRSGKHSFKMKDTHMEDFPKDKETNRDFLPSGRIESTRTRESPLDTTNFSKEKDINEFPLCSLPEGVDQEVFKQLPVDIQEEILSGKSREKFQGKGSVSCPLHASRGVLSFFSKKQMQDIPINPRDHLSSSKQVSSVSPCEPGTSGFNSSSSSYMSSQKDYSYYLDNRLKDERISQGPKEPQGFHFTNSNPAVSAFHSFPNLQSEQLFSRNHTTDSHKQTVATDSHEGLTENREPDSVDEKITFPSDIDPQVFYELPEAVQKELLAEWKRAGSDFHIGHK
# Experiment: qHTS for Inhibitors of Polymerase Iota
# Details: Pol iota fluorescent replication assay, 10 min; series mostly up to 115 µM; activity, negative = inhibition: at the top concentration
# Procedure, shortened: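 Pol iota at 10 nM preincubated 15 min with compounds at room temperature; reaction started with fluorescent substrate, 50 nM final. Fluorescence read kinetically at 0 and 10 min; buffer-only wells as negative control.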
# Potency is the fitted concentration of half-maximal effect.
Compound,"activity, negative = inhibition",Potency
CC1CCN(S(=O)(=O)c2ccc3c(ccn3CCC(=O)NCc3ccc(N(C)C)cc3)c2)CC1,-7.35% (inactive),
S=c1[nH]c(=S)c2n[nH]nc2[nH]1,21.1% (inactive),
CCOC(=O)c1c(SCC(=O)Nc2cccc(C)c2C)nc(=O)[nH]c1C,-9.72% (inactive),
COc1ccc(C2Nc3ccc(NC(=O)COC(C)=O)cc3C(=O)N2Cc2ccccc2)cc1COc1ccc(NC(C)=O)cc1 (stereo unspecified),15.4% (inactive),
CCn1cc(C(=O)N2CCN(c3cc(C)ccc3C)CC2)c(=O)c2cc(S(=O)(=O)N(C)C3CCCCC3)ccc21,7.13% (inactive),
COCCNC(=O)Nc1ccc2nc(-c3ccco3)c(-c3ccco3)nc2c1,,2.82 µM (active)
Clc1ccccc1CSc1nnc(-c2ccco2)c(-c2ccco2)n1,,14.1 µM (active)
Cc1ccccc1-c1nnc(SCC(=O)NCc2ccc3c(c2)OCO3)n1C,15.5% (inactive),
CO[C@H]1O[C@@H]2O[C@@]3(C)CC[C@@H]4[C@@H](C)CC[C@@H]([C@H]1C)[C@@]24OO3,3.25% (inactive),
Cc1ccc(-c2nn(-c3ccccc3)cc2/C=C/C(=O)Nc2cccc(S(N)(=O)=O)c2)cc1,6.92% (inactive),
CCOc1ccccc1C(=O)NCc1ccc2c(c1)CCN2C(=O)c1ccc(F)cc1,38.3% (inactive),
Cc1ccc(NC(=O)CN2c3ccccc3S(=O)(=O)c3ccccc32)cc1F,0.0463% (inactive),
O=C(Cn1c(=O)n(-c2ccc(F)cc2)c(=O)c2sc3ccccc3c21)NC1CCCC1,-2.5% (inactive),
CCOC(=O)CSC1=Nc2ccccc2C2=NC(CCC(=O)NCc3ccc(F)cc3)C(=O)N12 (stereo unspecified),0.348% (inactive),
CCOc1ccccc1-c1cc(C(=O)N2CCOCC2)c2ccccc2n1,17.7% (inactive),
CCOc1ccc(CCNC(=O)c2csc3c2CCCCC3)cc1,-5.36% (inactive),
Cc1nn(C)c2c1c(C(F)(F)F)cc(=O)n2C(C)C(=O)NCc1ccc(Cl)cc1 (stereo unspecified),-26.1% (inactive),
CC(C)(C)n1ncc2c(=O)n(Cc3ccc(Cl)cc3)cnc21,,inactive and 10 µM (active)
O=C(COc1ccccc1)Nc1ccc(N2CCN(C(=O)c3cccs3)CC2)cc1,115% (inactive),
Cc1cc2occ(CC(=O)NNC(=O)c3ccccc3F)c2cc1C,9.31% (inactive),
COc1ccc(Cl)cc1C(=O)NNC(=S)NC(=O)/C=C/c1ccco1,16.2% (inactive),
Cc1ccc(N(CC(=O)NCC(C)c2ccccc2)S(=O)(=O)N(C)C)cc1 (stereo unspecified),18% (inactive),
CN1CCOC1c1ccc(C2OCCN2C)cc1 (stereo unspecified),,20 µM (active)
COC(=O)c1ccc(NC(=O)c2cccc3c2C(=O)N(C2CCCCC2)C3)cc1,42.3% (inactive),
COc1cc(C(CC(=O)NCCC(C)C)N2Cc3ccccc3C2=O)cc(OC)c1OC (stereo unspecified),5.25% (inactive),
COc1ccc(C(=O)n2nc(-c3ccc(Cl)cc3)nc2N)cc1OC,8.66% (inactive),

Compound,"activity, negative = inhibition",Potency
COc1ccc(-c2cc(C(F)(F)F)n3nc(-c4ccccc4)cc3n2)cc1OC,3.5% (inactive),
O=C(Cc1ccccc1)Nc1sc2c(c1C(=O)Nc1ccc(Br)cc1)CCC2,16.3% (inactive),
O=C1CC(c2ccccc2)CC2=C1C(c1ccco1)n1nc(C(F)(F)F)nc1N2 (stereo unspecified),36.4% (inactive),
C[N+]1(CC(=O)c2cccs2)CCOCC1,14.8% (inactive),
COc1cccc2c1cc1c(=O)n(CC(=O)N3CCN(c4cccc(Cl)c4)CC3)nc(C)n12,-0.335% (inactive),
COc1ccc(NC(=O)CN2C(=O)C(c3ccccc3)=NC23CCCCCC3)cc1OC,-12.5% (inactive),
COc1ccc(NC(=O)COc2ccc(C(=O)OCC(=O)N(C)C3CCS(=O)(=O)C3)cc2OC)cc1 (stereo unspecified),55.3% (inactive),
Cc1ccc(Cn2c(=O)n(Cc3nc(-c4ccccc4)no3)c(=O)c3cc4c(cc32)OCO4)cc1,-10.1% (inactive),
CCOC(=O)c1ccc(NC(=O)CCS(=O)(=O)c2ccc(C)cc2)cc1,8.77% (inactive),
O=C(NCc1ccccc1)c1cc(-c2cccc(Cl)c2)on1,-3.04% (inactive),
O=C(COC(=O)CCc1ccc(S(=O)(=O)N2CCOCC2)cc1)Nc1cccc(Cl)c1,108% (inactive),
Cc1nnc(SCC(=O)Nc2ccc(S(=O)(=O)Nc3ccc(Cl)nn3)cc2)s1,,28.2 µM (active)
Cc1cccc(-n2ccnc2SCC(=O)Nc2cccc3ccccc23)c1C,3.77% (inactive),
CCOCCCn1c(SCC(=O)Nc2ccc(CC)cc2)nc2ccccc2c1=O,2.09% (inactive),
Cc1ccccc1Nc1nn2c(=O)c3ccc(C(=O)NCCc4ccc(Cl)cc4)cc3nc2s1,13.4% (inactive),
O=C(Nc1ccc(S(=O)(=O)Nc2nccs2)cc1)c1cc(-c2ccncc2)nc2ccccc12,,11.2 µM (active)
CCc1nnc(SCc2nc(-c3cccc(C)c3)oc2C)c2cc3sc(C)cc3n12,11.7% (inactive),
Cc1ccc(S(=O)(=O)CCC(=O)OCC(=O)N(C)C2CCS(=O)(=O)C2)cc1 (stereo unspecified),22.2% (inactive),
CCCC(=O)N1c2ccc(-c3csc(N)n3)cc2CC1C (stereo unspecified),-5.87% (inactive),
Cc1ccc2nc(/C(C#N)=C/c3ccc(-c4ccc(C(=O)OC(C)C)cc4)o3)[nH]c2c1,18.9% (inactive),
CCc1nc2cccnc2n1-c1ccc(C(=O)O)cc1,,25.1 µM (active)
Cc1ccc(C)c(Nc2nnc(-c3ccc(C)c(S(=O)(=O)N4CCCCC4)c3)c3ccccc23)c1,,89.1 µM (active)
CC1(C)CC(=O)c2cc(C(=O)NCc3ccccc3)c(=O)[nH]c2C1,-3.14% (inactive),
Cc1c(CC(=O)N2CCN(C(=O)C3COc4ccccc4O3)CC2)c(=O)oc2c(O)c(O)ccc12 (stereo unspecified),,3.16 µM (active)
COc1cccc(C(=O)NC(=O)Nc2ccc(-c3cc(C(F)(F)F)nn3-c3ccccc3)cc2)c1,-5.55% (inactive),
O=C(N/N=C/c1cccc(OC(=O)c2ccc([N+](=O)[O-])cc2)c1)c1cccnc1,148% (inactive),

Compound,"activity, negative = inhibition",Potency
CCCCc1nn2c(=O)cc(COC(=O)c3ccccc3NC(=O)C(C)(C)C)nc2s1,2.84% (inactive),
CN(Cc1ccccc1)S(=O)(=O)c1nnc(NC(=O)c2ccccc2F)s1,1.73% (inactive),
COC(=O)c1ccccc1NS(=O)(=O)c1ccc2c(c1)CCCN2C(C)=O,-5.29% (inactive),
O=C(COC(=O)/C=C/c1ccc(Br)o1)Nc1cccc(S(=O)(=O)N2CCOCC2)c1,,20 µM (active)
CN(C)C(CNC(=O)CCCOc1ccccc1)c1ccco1 (stereo unspecified),33% (inactive),
CCCCC(CCCC)c1ccc(C=Nc2ccc(/C=C/c3ccnc4ccccc34)cc2)cc1,-7.99% (inactive),
O=C(Nc1ccc(OC(F)(F)F)cc1)C1CCCN(S(=O)(=O)c2ccc(Br)s2)C1 (stereo unspecified),22.4% (inactive),
O=C(NC1CC(=O)N(c2ccccc2)C1)c1ccco1 (stereo unspecified),18.3% (inactive),
Cc1ccc(CN2C(=O)SC(Nc3ccccc3)C2=O)cc1 (stereo unspecified),-9.14% (inactive),
COc1ccc(N2CCN(C3CC(=O)N(c4ccc5c(c4)OCCO5)C3=O)CC2)cc1 (stereo unspecified),-17.7% [at 58.9 µM] (inactive),
CCCCNC(=O)c1c[nH]c2ccc(S(=O)(=O)Nc3ccc(OCC)cc3)cc2c1=O,-18.8% (inactive),
CC(C)(C)C(=O)OCc1nc(-c2ccc(O)c(O)c2)cs1,,31.6 µM (active)
COc1ccccc1/C=C/C=N/n1c(-c2ccc(Cl)cc2Cl)n[nH]c1=S,23.2% (inactive),
CCOc1ccc(NC(=O)c2ccc(NC(=O)COC(=O)c3ccc(NC(=O)CC#N)cc3)cc2)cc1,,8.91 µM (active)
O=C(O)C(c1ccccc1)N1C(=O)/C(=C\c2ccc(-c3cccc(Cl)c3)o2)SC1=S (stereo unspecified),,31.6 µM (active)
COc1cc(Cl)ccc1Nc1ncc(C(=O)N2CCN(c3ccccc3OC)CC2)c2ccccc12,25.4% (inactive),
Cc1cccc(N(C(=O)c2sc(C)nc2C)C(C(=O)NCC2CCCO2)c2ccccc2)c1 (stereo unspecified),159% (inactive),
O=C(CCl)Nc1ccc(Sc2ccc(NC(=O)CCl)cc2)cc1,,39.8 µM (active)
CCOc1ccccc1NC(=O)Cn1c2ncccc2c(=O)n1-c1ccc(C)c(C)c1,,inactive
O=C(CSc1nc(=O)n(Cc2cccnc2)c2c1CCC2)Nc1ccc(F)cc1F,30.7% (inactive),
COc1cccc(N=C2SC(C(=O)Nc3cccc(Cl)c3)CC(=O)N2C)c1 (stereo unspecified),-6.41% (inactive),
CCOc1ccc(NC(=O)c2cc3c(=O)n(Cc4cccs4)ccc3nc2C)cc1,-26.1% (inactive),
COc1ccc2c(c1)C=C(C(=O)NCc1cc(Br)ccc1OC)CO2,24.9% (inactive),
CCOc1cc(C(=O)NCCc2csc3nc(-c4ccc(C)cc4)nn23)cc(OCC)c1OCC,22.5% (inactive),
Cc1cccc(NC(=O)CSc2nc(-c3ccco3)cc(C(F)(F)F)n2)c1C,15.3% (inactive),
CC(C)n1cnc2c(NCc3ccccc3)cc(OCC3CCN(C)CC3)cc21,,3.16 µM (active)

Compound,"activity, negative = inhibition",Potency
Cc1cc(/C=N/Nc2ccc([N+](=O)[O-])cn2)c(C)n1-c1cccc(C(=O)O)c1,,28.2 µM (active)
COc1ccc(C2(Nc3cccc(F)c3)C(=O)c3ccccc3C2=O)cc1,21.1% (inactive),
OC[C@@H]1O[C@H](n2cnc3c(SCc4ccccc4)ncnc32)[C@H](O)[C@H]1O,17.3% (inactive),
COc1ccc(N2CCN(S(=O)(=O)c3ccc4c(c3)NC(=O)C(C)C(=O)N4)CC2)cc1 (stereo unspecified),-18.4% (inactive),
Cc1ccc(-c2nc(Cn3c(=O)cc(-c4ccccc4)c4c(C)nn(C)c43)c(C)o2)cc1,-6.95% (inactive),
O=C(CN1CCSc2ccccc21)N1CCN(c2ccccc2)CC1,5.88% (inactive),
CC(=O)Nc1ccc(NC(=O)C2CCCN(S(=O)(=O)c3ccc4c(c3)CCCC(=O)N4)C2)cc1 (stereo unspecified),2.46% (inactive),
Cc1ccc(NC(=O)c2nc(S(=O)(=O)Cc3cccc(C)c3)ncc2Cl)cc1,-13.9% (inactive),
COc1ccc(/C=C/C(=O)c2cc(Br)ccc(=O)c2O)cc1,,2.51 µM (active)
O=C(O)c1ccc(NN=CC2=C(N3CCOCC3)/C(=C/c3ccccc3)CC2)cc1,,20 µM (active)
NC(=O)Nc1ccc(/C=C/c2ccnc3ccccc23)cc1,24.2% (inactive),
CC(=O)c1cc(NC(=O)c2ccccc2)c(=O)oc1/C=C/N(C)C,23.6% (inactive),
CCOC(=O)C1CCCN(C(=O)Cn2ncc3c(C)n(Cc4ccc(F)cc4)c(C)c3c2=O)C1 (stereo unspecified),18.1% (inactive),
CCc1ccccc1NC(=O)N1CCC2(CC1)Oc1ccccc1C(=O)N2Cc1ccccc1F,-3.54% (inactive),
Cc1cc(/C=C2/SC(=O)N(CC(=O)OC(C)C)C2=O)c(C)n1C,-4.85% (inactive),
CCOc1c(CNCc2ccc(C(=O)O)cc2)cccc1OC,-4.83% (inactive),
Cc1ccc(-c2onc(C)c2C)cc1S(=O)(=O)Nc1ccccn1,4.7% (inactive),
Cc1c(NC(=O)C(C)(C)C)cccc1-c1nc2ccccc2s1,11.4% (inactive),
O=C(NCCCN1CCN(c2cccc(Cl)c2)CC1)c1nnc(Cc2ccc(F)cc2Cl)o1,8.61% (inactive),
O=C(COC(=O)c1ccccc1OCCOc1ccccc1)Nc1cccc(Br)c1,-0.106% (inactive),
Cc1cc(C)cc(NS(=O)(=O)c2cc3c(cc2C)NC(=O)CO3)c1,2.58% (inactive),
COc1ccc(Nc2cc(C(=O)NCCCN(C)c3ccccc3)c3ccccc3n2)c(OC)c1,-12.6% (inactive),
COc1cc2nc(C#Cc3nc4cc(OC)c(OC)cc4[nH]3)[nH]c2cc1OC,36.6% (inactive),
